Laboratory results reported in PubChem BioAssay (Tox21).
Values without a mark were called inactive. Records with an inconclusive call do not appear. A call without a number means that no potency is given here. Calls of active or inactive are those of the source. Unless noted, the call rests on the fitted dose curve; in most records, active means well fitted curve in the direction sought with a large enough effect in the repeat runs; inconclusive means weak or mixed curves; inactive means no such curve, though single readings can be large; an effect the other way counts as inactive or inconclusive.

Tests used:
[1] = target: Thyrotropin-releasing hormone receptor (Homo sapiens) (UniProt P34981); assay: qHTS assay to identify small molecule agonists of the thyrotropin-releasing hormone receptor (TRHR) signaling pathway (AID 1346891; calls by dose curve;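 further: HEK293 cells expressing TRHR with calcium dye readout; series mostly up to about 58 µM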)
Method in brief: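 Kinetic fluorescence (3 min, 1 s intervals) reported intracellular calcium after compound transfer onto TRHR-Hek293 cells pre-loaded with dye for 2 h at 37 °C.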

[2] = Human pregnane X receptor (PXR) small molecule agonists, qHTS cell viability counter screen (AID 1346977); further: nearly all actives have a fitted effect of over 50% in size
Method in brief: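 HepG2 cells stably carrying the PXR-Luc reporter are cultured with 5% charcoal-stripped FBS and treated with compounds for 24hr. CellTiter-Fluor is added at 23hr and fluorescence is read after 1hr.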

[3] = Caspase-3/7 induction in HepG2 cells by small molecules, qHTS assay (AID 1346978); further: nearly all actives have a fitted effect of over 15% in size
Method in brief: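 Wild-type HepG2 cells (2,000/well) were settled 5 h at 37 C, 5% CO2, then exposed to compounds in DMSO for 17 h. Caspase-3/7 activity was read by luminescence 30 min after adding Caspase-Glo 3/7 reagent at room temperature.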

[4] = Caspase-3/7 induction in CHO-K1 cells by small molecules, qHTS cell viability counter screen (AID 1346979); further: nearly all actives have a fitted effect of over 35% in size
Method in brief: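 Seeding: 1,500 CHO-K1 cells/well. Rest: 5hr, 37C. Treatment: compounds in DMSO, 16hr. Read: CellTiter-Fluor, 1hr, fluorescence.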

[5] = Caspase-3/7 induction in CHO-K1 cells by small molecules, qHTS assay (AID 1346980); further: nearly all actives have a fitted effect of over 15% in size
Method in brief: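 Wild-type cells were seeded at 1,500 per well and settled 5 hr at 37 C, 5% CO2, then exposed to DMSO-dissolved compounds for 17 hr. Caspase-Glo 3/7 reagent was added, and luminescence was read after 30min at room temperature.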

[6] = Caspase-3/7 induction in HepG2 cells by small molecules, qHTS cell viability counter screen (AID 1346981); further: series mostly up to about 92 µM; nearly all actives have a fitted effect of over 30% in size
Method in brief: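 Steps: seed 2,000 HepG2 cells per well; incubate 5 hr at 37 C; pin-add compounds in DMSO; incubate 16 hr; add CellTiter-Fluor; after 1 hr at 37 C and 5% CO2, read fluorescence.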

[7] = target: Nuclear receptor subfamily 1 group I member 2 (Rattus norvegicus) (UniProt Q9R1A7); assay: Rat pregnane X receptor (rPXR) activation by small molecules, qHTS assay (AID 1346983); settings: rPXR luciferase reporter cells, One-Glo luminescence, 24 h; max activation: active compounds read high; further: nearly all actives have a fitted effect of over 20% in size
Method in brief: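 Cell-based rPXR luciferase reporter assay, 2,000 cells per well, rested 5hr at 37 C before compound addition in DMSO, then 24 hr at 37 C. One-Glo reagent was added and luminescence read after 30 min at room temperature.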

[8] = target: Cytochrome P450 2D6 (Homo sapiens) (UniProt P10635); assay: Cytochrome P450 Family 2 Subfamily D Member 6 (CYP2D6) small molecule antagonists: luciferase reporter qHTS assay (AID 1671196); further: series mostly up to about 120 µM; nearly all actives have a fitted effect of over 50% in size
Method in brief: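 P450-Glo format: CYP2D6 converts a proluciferin substrate to luciferin in an NADPH-driven reaction lasting 1 h at room temperature. Light output, proportional to CYP2D6 activity, reflects interference by test chemicals.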

[9] = target: Cytochrome P450 2C9 (Homo sapiens) (UniProt P11712); assay: Cytochrome P450 Family 2 Subfamily C Member 9 (CYP2C9) small molecule antagonists: luciferase reporter qHTS assay (AID 1671198); further: nearly all actives have a fitted effect of over 50% in size; further: potency means the concentration at half of the fitted maximal effect
Method in brief: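 CYP2C9 activity was measured with a P450-Glo proluciferin substrate. Enzyme–substrate mix was held with compound for 10 min at room temperature, then NADPH regeneration solution was added for 1 h at 37C. Luciferin product was read as luminescence.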

[10] = target: Voltage-gated inwardly rectifying potassium channel KCNH2 (Homo sapiens) (UniProt Q12809); assay: Human Ether-a-go-go-Related Gene (hERG) channel small molecule antagonists: fluorescence cell-based qHTS assay (AID 1671200);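 further: hERG-expressing U2OS cells given a thallium stimulus after FluxOR II dye loading; series mostly up to about 77 µM; nearly all actives have a fitted effect of over 50% in size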
Method in brief: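 First, 1000 cells per well are seeded and cultured overnight at 37 C. Next, FluxOR II dye is loaded for 1 h at room temperature, protected from light. After 10 more minutes, stimulus is added and fluorescence is read.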

[11] = target: Nuclear receptor subfamily 1 group I member 2 (Homo sapiens) (UniProt O75469); assay: Human pregnane X receptor (PXR) small molecule agonists, qHTS assay (AID 1346982); further: nearly all actives have a fitted effect of over 35% in size
Method in brief: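 Agonist mode qHTS: PXR-Luc HepG2 cells plated 5 hr before DMSO-dissolved compounds were pinned in, cultured 24 hr at 37 C, 5% CO2; ONE-Glo luminescence readout.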

[12] = target: Cytochrome P450 3A4 (Homo sapiens) (UniProt P08684); assay: Cytochrome P450 Family 3 Subfamily A Member 4 (CYP3A4) small molecule antagonists: luciferase reporter qHTS assay (AID 1671201); further: nearly all actives have a fitted effect of over 50% in size; further: potency means the concentration at half of the fitted maximal effect
Method in brief: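 Enzyme and proluciferin substrate are mixed with test chemicals for 10 min, then NADPH regeneration system drives turnover for 1 h at room temperature. A detection reagent halts the reaction; luminescence after 20 min gives relative activity.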

[13] = target: Cytochrome P450 2C19 (Homo sapiens) (UniProt P33261); assay: Cytochrome P450 Family 2 Subfamily C Member 19 (CYP2C19) small molecule antagonists: luciferase reporter qHTS assay (AID 1671197); further: nearly all actives have a fitted effect of over 65% in size; further: potency means the concentration at half of the fitted maximal effect
Method in brief: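 First, compounds are pinned into enzyme-substrate mix and held 10 min at room temperature. Second, NADPH regeneration solution is added and plates incubate 1 h at 37C. Third, detection reagent is added and luminescence read after 20 min.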

Sequence of Cytochrome P450 2D6 (Homo sapiens) (P10635 whole entry, looked up): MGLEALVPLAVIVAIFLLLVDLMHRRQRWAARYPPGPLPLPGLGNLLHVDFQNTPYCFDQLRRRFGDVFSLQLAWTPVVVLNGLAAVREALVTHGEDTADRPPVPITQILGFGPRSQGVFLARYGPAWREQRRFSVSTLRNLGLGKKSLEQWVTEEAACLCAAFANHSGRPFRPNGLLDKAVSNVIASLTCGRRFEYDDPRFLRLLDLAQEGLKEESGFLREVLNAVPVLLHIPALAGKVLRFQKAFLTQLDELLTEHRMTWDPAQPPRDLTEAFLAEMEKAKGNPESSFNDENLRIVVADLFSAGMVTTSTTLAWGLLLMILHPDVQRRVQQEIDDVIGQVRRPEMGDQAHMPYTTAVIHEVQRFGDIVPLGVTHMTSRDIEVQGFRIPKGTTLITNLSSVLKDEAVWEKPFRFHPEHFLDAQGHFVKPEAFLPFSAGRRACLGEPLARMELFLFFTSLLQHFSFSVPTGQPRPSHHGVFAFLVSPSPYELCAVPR
Sequence of Voltage-gated inwardly rectifying potassium channel KCNH2 (Homo sapiens) (Q12809 whole entry, looked up): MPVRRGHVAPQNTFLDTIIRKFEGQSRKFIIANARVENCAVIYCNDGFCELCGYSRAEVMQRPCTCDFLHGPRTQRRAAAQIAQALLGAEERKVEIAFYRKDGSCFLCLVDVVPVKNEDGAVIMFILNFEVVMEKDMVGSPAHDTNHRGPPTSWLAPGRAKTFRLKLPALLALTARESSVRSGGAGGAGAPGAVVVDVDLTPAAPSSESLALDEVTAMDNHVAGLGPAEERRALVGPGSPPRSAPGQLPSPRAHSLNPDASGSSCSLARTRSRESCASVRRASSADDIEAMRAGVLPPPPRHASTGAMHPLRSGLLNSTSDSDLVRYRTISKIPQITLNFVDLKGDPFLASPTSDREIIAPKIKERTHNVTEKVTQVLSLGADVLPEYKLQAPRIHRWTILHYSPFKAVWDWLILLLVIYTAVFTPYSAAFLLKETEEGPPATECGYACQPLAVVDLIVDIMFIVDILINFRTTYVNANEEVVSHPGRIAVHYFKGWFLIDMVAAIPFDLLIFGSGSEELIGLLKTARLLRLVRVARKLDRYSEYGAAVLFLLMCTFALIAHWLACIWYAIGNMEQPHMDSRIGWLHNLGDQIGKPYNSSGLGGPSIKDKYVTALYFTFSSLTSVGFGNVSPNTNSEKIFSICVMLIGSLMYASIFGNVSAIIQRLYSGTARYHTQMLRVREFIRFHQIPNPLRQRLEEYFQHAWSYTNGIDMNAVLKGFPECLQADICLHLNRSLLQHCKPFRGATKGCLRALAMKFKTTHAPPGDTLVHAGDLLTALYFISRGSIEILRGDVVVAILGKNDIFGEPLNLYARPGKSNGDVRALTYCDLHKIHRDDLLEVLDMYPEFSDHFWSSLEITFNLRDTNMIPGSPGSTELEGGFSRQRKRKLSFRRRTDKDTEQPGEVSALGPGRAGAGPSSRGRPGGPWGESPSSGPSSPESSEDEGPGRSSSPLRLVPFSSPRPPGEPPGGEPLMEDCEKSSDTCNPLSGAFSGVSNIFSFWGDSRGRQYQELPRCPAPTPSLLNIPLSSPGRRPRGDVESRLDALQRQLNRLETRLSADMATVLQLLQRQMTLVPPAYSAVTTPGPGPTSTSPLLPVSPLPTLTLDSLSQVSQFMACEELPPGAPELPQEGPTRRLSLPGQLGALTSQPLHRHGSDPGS
Sequence of Cytochrome P450 2C9 (Homo sapiens) (P11712 whole entry, looked up): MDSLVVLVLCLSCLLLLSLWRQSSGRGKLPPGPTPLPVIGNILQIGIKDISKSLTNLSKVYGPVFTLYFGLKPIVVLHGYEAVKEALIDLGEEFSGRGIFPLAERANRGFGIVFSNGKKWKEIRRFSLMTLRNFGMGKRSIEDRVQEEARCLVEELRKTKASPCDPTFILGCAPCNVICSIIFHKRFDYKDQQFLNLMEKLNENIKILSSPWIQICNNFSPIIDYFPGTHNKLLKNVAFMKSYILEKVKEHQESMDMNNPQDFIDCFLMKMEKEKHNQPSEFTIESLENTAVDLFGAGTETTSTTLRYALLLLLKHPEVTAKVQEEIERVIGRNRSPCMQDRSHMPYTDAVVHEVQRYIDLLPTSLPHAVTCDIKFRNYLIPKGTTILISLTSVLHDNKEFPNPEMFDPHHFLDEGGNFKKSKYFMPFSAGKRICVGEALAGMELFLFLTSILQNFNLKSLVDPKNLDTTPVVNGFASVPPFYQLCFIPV
Sequence of Thyrotropin-releasing hormone receptor (Homo sapiens) (P34981 whole entry, looked up): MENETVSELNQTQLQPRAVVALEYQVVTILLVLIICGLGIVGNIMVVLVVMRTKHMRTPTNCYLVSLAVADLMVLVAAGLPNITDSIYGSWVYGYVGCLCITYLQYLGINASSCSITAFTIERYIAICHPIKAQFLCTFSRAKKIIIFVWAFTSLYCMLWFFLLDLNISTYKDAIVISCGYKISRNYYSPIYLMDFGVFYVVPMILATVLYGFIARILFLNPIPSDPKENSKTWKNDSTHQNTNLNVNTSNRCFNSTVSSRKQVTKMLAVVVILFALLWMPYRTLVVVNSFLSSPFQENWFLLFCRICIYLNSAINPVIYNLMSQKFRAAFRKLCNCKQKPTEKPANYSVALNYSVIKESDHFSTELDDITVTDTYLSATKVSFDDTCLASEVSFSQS
Sequence of Cytochrome P450 2C19 (Homo sapiens) (P33261 whole entry, looked up): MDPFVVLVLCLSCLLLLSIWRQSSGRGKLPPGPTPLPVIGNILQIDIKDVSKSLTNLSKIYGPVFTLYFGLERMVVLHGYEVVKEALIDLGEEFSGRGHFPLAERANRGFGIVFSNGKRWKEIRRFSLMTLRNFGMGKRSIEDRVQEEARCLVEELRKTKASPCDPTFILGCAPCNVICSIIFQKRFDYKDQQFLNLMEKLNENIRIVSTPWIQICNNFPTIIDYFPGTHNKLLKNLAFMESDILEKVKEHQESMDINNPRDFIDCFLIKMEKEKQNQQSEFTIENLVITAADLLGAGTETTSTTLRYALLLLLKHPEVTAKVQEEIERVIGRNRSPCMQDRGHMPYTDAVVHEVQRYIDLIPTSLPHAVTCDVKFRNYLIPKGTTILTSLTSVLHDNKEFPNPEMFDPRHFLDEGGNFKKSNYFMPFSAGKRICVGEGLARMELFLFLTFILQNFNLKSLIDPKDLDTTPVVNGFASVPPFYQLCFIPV
Sequence of Cytochrome P450 3A4 (Homo sapiens) (P08684 whole entry, looked up): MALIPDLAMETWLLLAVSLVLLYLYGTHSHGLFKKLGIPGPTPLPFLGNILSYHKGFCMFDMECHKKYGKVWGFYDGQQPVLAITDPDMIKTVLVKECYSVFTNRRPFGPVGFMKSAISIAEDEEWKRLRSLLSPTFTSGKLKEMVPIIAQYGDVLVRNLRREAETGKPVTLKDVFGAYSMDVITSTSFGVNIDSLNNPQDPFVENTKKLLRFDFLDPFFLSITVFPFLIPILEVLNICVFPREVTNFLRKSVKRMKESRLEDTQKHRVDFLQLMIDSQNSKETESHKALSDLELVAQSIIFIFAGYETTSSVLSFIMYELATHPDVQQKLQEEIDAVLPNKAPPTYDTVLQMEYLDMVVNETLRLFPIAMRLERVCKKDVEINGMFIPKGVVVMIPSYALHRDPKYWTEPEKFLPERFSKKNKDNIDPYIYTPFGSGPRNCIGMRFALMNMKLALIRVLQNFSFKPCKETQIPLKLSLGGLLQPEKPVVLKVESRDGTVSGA
Sequence of Nuclear receptor subfamily 1 group I member 2 (Homo sapiens) (O75469 whole entry, looked up): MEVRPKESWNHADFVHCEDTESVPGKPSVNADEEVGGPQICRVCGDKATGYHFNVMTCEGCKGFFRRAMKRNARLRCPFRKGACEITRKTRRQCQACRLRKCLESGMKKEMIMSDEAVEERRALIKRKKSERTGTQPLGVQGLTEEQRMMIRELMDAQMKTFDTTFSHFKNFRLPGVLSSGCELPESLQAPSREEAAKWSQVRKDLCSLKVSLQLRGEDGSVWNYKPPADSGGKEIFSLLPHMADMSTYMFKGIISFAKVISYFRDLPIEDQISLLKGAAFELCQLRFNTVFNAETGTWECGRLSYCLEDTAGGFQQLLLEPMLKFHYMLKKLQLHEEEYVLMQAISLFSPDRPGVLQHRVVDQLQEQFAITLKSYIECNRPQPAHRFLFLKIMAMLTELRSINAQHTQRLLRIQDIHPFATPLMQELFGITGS
Sequence of Nuclear receptor subfamily 1 group I member 2 (Rattus norvegicus) (Q9R1A7 whole entry, looked up): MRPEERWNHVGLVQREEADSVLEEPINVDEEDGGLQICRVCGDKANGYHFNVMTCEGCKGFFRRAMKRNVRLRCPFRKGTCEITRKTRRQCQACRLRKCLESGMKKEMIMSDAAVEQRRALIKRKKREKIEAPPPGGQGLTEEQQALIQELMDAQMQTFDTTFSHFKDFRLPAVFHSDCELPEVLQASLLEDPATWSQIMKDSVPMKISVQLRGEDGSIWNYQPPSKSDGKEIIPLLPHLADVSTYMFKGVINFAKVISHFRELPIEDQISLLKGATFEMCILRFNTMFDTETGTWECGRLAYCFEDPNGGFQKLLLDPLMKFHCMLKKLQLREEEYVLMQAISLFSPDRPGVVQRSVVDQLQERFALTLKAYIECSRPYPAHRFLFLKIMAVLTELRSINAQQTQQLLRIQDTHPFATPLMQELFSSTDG

| Structure (SMILES) | outcome [1] | Potency [2] | outcome [3] | Potency [4] | outcome [5] | outcome [6] | max activation [7] [%] | Potency [8] | Potency [9] | Potency [10] | Potency [11] | Potency [12] | Potency [13] |
| --- | --- | --- | --- | --- | --- | --- | --- | --- | --- | --- | --- | --- | --- |
| O=C(O)/C=C/c1ccc(Cn2ccnc2)cc1 | inactive | inactive | inactive | inactive | inactive | inactive | -1.1 | inactive | 17.4 µM (active) | inactive |  |  |  |
| CCC(C)OC(=O)N1CCCCC1CCO (stereo not drawn) | inactive | inactive | inactive | inactive | inactive | inactive |  | inactive | 79.6 µM (active) | inactive | inactive | inactive |  |
| CC(=O)NC(Cc1ccccc1)C(=O)O (stereo not drawn) | inactive | inactive | inactive | inactive | inactive | inactive |  |  | inactive | inactive | inactive | inactive | inactive |
| CCO[Si](C)(OCC)OCC | inactive | inactive | inactive | inactive | inactive | inactive |  | inactive |  | inactive | inactive | 28.3 µM (active) | inactive |
| Cc1onc(-c2ccccc2)c1-c1ccc(S(N)(=O)=O)cc1 | inactive | inactive | inactive | inactive | inactive | inactive | -3.92 |  |  | inactive |  | inactive | 7.76 µM (active) |
